# Measured values taken from publication PMC7862700, “An all-to-all approach to the identification of sequence-specific readers for epigenetic DNA modifications on cytosine”.
# Key:
# Experiment in all cases: DAPPL (digital affinity profiling via proximity ligation, sequencing); 10 mM Tris-HCl pH 7.5, 50 mM NaCl, 1 mM DTT, 4% glycerol, room temperature, 30 min; GST-TFs on glutathione beads, 16-mer random dsDNA library, 0.1% formaldehyde crosslink after washing; high values mean tight binding
# FLI1 = target: T1, FLI1 (Homo sapiens, UniProt Q01543 1-452); details: protein: recombinant; tags: N-terminal GST; dsDNA, one strand shown
# T1 sequence: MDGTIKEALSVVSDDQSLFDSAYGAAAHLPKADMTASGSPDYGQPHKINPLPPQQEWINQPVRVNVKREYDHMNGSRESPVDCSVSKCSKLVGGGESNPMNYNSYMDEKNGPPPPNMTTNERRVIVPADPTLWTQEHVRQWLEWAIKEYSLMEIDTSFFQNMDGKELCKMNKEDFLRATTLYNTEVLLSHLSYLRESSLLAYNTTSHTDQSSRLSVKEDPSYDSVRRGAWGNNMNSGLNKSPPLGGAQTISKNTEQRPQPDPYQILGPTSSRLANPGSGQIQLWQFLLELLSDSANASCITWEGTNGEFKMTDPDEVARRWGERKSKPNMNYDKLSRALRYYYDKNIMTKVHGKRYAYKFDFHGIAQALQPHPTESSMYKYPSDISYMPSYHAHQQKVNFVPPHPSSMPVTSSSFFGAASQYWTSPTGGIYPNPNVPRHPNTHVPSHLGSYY
# Summary of the method: (§1)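 After expression in yeast as GST fusions, human transcription factors were bound to glutathione beads, DNA-barcoded and mixed with a tag-only sample. The pools were incubated with 200 nmole of a 16-mer random double-stranded DNA library in Tris/NaCl/DTT/glycerol buffer (30 min, room temperature), washed and crosslinked with 0.1% formaldehyde. Proximity ligation with BsaI/T4 ligase ran for 1 h at 37 °C, before PCR amplification and sequencing on an Illumina NextSeq500. Binding signal is a hexamer's read frequency for a factor divided by its frequency for the tag-only sample.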
# ELK1 = target: T2, ELK1 (Homo sapiens, UniProt P19419 1-428); details: protein: recombinant; tags: N-terminal GST; dsDNA, one strand shown
# T2 sequence: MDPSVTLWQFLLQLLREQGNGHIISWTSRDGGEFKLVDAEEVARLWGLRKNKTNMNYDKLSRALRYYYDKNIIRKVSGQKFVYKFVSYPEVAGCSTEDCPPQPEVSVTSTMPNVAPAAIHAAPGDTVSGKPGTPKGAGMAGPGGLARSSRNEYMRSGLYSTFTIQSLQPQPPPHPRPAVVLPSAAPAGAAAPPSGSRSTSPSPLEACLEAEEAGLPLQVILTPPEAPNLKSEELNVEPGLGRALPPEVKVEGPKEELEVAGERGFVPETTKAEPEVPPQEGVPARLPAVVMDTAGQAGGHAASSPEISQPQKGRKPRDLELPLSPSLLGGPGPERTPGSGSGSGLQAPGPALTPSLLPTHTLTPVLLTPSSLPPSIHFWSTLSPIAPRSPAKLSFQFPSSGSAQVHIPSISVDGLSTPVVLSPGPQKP
# Summary of the method: as §1
# GABPA = target: T3, GABPA (Homo sapiens, UniProt Q06546 1-454); details: protein: recombinant; tags: N-terminal GST; dsDNA, one strand shown
# T3 sequence: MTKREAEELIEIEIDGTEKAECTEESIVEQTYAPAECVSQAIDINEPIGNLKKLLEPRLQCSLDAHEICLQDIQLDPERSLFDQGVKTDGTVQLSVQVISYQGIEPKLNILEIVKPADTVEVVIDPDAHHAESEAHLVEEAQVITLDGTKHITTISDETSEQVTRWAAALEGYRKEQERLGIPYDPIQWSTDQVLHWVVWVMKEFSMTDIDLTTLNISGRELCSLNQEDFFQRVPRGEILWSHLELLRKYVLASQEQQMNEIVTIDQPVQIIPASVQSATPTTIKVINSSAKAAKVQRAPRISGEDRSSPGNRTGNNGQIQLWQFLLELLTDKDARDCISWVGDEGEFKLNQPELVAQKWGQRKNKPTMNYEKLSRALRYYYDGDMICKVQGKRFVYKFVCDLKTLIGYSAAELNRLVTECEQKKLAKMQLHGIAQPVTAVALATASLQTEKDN
# Summary of the method: as §1
# ERG = target: T4, ERG (Homo sapiens, UniProt P11308 1-479); details: protein: recombinant; tags: N-terminal GST; dsDNA, one strand shown
# T4 sequence: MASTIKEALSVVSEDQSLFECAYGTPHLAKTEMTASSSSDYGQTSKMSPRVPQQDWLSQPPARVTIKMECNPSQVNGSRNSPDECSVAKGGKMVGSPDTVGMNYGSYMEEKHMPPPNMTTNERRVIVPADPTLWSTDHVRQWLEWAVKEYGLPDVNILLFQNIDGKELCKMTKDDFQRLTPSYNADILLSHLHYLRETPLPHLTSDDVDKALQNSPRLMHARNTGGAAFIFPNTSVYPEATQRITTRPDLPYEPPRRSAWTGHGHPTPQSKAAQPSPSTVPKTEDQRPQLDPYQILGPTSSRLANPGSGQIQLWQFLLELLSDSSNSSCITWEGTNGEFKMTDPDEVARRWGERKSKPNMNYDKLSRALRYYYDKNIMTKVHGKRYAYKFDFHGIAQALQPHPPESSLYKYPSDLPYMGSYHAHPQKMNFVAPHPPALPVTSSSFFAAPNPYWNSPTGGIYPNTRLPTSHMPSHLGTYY
# Summary of the method: as §1
# ELF1 = ELF1 (Homo sapiens, UniProt P32519 1-619); details: protein: recombinant; tags: N-terminal GST; dsDNA, one strand shown
# Chain of ELF1 (P32519 whole entry): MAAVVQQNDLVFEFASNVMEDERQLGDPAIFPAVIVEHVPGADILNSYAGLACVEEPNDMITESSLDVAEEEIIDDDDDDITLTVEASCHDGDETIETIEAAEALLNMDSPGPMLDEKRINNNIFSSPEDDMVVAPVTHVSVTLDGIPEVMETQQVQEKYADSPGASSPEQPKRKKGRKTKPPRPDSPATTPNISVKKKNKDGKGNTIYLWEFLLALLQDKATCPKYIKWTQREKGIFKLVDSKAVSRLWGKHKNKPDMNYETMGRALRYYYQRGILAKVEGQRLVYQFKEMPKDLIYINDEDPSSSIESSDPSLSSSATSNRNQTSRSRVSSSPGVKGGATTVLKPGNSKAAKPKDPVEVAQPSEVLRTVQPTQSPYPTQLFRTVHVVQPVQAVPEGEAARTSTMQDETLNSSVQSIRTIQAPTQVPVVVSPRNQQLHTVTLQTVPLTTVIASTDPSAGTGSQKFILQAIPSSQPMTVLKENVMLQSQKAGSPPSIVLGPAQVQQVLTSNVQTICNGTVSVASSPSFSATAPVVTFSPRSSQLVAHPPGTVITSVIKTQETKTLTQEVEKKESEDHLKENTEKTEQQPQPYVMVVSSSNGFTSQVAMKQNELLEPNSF
# Summary of the method: as §1
# EHF = target: T5, EHF (Homo sapiens, UniProt Q9NZC4 1-300); details: protein: recombinant; tags: N-terminal GST; dsDNA, one strand shown
# T5 sequence: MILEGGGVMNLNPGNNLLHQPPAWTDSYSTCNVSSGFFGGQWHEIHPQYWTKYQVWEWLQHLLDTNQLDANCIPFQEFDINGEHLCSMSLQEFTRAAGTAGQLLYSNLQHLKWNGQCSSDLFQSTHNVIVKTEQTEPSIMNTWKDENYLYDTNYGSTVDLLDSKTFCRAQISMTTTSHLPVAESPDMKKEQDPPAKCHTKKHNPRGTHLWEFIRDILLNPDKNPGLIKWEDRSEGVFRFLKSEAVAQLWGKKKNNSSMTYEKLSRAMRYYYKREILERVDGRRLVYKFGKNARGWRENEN
# Summary of the method: as §1
# SPI1 = SPI1 (Homo sapiens, UniProt P17947 1-270); details: protein: recombinant; tags: N-terminal GST; dsDNA, one strand shown
# Summary of the method: as §1
# SPIB = SPIB (Homo sapiens, UniProt Q01892 1-262); details: protein: recombinant; tags: N-terminal GST; dsDNA, one strand shown
# Chain of SPIB (Q01892 whole entry): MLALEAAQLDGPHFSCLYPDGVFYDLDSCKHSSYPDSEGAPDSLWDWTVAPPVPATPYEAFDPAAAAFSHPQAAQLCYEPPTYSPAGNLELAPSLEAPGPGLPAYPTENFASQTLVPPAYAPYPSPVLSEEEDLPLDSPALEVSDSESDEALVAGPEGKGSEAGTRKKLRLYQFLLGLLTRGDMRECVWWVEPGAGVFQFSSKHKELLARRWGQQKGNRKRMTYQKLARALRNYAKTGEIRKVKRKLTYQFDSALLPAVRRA
# Summary of the method: as §1
# ELK3 = target: T6, ELK3 (Homo sapiens, UniProt P41970 1-407); details: protein: recombinant; tags: N-terminal GST; dsDNA, one strand shown
# T6 sequence: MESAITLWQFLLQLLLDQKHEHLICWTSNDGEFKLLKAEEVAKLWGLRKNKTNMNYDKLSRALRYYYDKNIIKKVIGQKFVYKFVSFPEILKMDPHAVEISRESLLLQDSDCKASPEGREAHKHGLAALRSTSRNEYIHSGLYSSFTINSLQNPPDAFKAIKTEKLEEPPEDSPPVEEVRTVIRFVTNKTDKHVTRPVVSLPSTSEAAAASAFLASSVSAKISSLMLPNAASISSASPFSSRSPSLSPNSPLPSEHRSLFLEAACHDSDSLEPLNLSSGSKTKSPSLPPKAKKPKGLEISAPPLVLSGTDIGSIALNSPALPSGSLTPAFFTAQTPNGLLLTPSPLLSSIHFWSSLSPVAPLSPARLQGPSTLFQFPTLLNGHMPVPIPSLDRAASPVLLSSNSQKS
# Summary of the method: as §1
# FEV = target: T7, FEV (Homo sapiens, UniProt Q99581 1-238); details: protein: recombinant; tags: N-terminal GST; dsDNA, one strand shown
# T7 sequence: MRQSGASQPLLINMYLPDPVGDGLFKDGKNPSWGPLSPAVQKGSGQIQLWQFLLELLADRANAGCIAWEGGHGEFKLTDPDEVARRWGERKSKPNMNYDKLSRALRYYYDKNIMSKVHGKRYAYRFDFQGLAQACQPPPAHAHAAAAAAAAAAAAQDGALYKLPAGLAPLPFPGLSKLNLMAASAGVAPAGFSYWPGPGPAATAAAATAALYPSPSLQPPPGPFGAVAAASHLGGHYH
# Summary of the method: as §1
# ETV5 = ETV5 (Homo sapiens, UniProt P41161 1-510); details: protein: recombinant; tags: N-terminal GST; dsDNA, one strand shown
# Chain of ETV5 (P41161 whole entry): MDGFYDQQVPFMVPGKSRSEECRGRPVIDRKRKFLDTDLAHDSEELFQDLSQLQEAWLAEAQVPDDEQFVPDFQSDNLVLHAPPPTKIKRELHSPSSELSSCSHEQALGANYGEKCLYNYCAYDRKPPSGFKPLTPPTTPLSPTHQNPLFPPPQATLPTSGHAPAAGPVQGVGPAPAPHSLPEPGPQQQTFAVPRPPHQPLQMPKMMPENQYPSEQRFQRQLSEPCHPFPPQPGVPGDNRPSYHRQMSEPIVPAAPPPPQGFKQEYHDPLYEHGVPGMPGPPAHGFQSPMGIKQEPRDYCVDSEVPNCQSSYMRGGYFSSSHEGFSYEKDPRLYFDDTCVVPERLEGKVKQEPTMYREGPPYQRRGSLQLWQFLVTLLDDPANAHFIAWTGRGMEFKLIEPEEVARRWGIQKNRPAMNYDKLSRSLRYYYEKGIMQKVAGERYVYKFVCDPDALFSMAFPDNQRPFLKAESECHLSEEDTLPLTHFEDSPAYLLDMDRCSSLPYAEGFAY
# Summary of the method: as §1
# HSF1 = HSF1 (Homo sapiens, UniProt Q00613 1-529); details: protein: recombinant; tags: N-terminal GST; chain copies: 3; dsDNA, one strand shown
# Chain of HSF1 (Q00613 whole entry): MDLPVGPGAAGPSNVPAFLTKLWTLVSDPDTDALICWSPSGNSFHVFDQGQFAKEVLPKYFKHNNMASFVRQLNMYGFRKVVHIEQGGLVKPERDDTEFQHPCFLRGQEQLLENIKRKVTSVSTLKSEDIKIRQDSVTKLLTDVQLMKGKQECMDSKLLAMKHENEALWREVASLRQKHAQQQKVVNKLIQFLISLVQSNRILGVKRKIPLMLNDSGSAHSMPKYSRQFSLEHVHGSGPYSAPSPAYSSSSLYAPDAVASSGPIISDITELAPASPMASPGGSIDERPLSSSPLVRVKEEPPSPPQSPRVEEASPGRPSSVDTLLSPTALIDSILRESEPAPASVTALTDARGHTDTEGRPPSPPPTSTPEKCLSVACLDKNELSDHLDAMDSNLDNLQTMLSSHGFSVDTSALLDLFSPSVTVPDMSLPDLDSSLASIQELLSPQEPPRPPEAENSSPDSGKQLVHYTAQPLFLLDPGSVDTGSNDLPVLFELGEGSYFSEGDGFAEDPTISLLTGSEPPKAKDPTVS
# Summary of the method: as §1
# SPIC = target: T8, SPIC (Homo sapiens, UniProt Q8N5J4 1-248); details: protein: recombinant; tags: N-terminal GST; dsDNA, one strand shown
# T8 sequence: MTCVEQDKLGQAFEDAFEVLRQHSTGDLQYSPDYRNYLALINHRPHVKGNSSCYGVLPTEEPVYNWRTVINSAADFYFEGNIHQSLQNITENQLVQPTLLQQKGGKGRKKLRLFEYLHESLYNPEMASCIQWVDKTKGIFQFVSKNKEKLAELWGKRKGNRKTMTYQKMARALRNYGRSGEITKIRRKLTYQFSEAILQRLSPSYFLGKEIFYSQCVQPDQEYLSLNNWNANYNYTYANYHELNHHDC
# Summary of the method: as §1
# ELF4 = ELF4 (Homo sapiens, UniProt Q99607 1-663); details: protein: recombinant; tags: N-terminal GST; dsDNA, one strand shown
# Chain of ELF4 (Q99607 whole entry): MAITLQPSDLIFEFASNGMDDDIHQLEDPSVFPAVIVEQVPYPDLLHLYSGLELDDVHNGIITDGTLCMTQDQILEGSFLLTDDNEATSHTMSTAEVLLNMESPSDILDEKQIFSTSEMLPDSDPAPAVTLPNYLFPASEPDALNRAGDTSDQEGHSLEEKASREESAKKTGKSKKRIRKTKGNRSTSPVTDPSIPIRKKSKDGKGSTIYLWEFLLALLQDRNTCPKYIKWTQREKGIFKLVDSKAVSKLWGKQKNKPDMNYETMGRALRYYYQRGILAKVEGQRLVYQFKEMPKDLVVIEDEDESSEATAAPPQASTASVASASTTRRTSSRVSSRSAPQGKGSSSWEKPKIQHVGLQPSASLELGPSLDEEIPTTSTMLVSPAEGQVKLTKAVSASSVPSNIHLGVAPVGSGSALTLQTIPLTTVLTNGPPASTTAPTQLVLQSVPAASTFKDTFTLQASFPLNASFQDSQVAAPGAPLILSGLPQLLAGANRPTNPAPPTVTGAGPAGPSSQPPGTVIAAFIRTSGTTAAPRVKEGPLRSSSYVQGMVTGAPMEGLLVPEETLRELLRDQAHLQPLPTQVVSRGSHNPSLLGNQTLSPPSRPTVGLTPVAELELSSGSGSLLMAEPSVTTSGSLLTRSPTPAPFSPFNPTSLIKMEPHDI
# Summary of the method: as §1
# ELK4 = target: T9, ELK4 (Homo sapiens, UniProt P28324-2 1-405); details: protein: recombinant; tags: N-terminal GST; dsDNA, one strand shown
# T9 sequence: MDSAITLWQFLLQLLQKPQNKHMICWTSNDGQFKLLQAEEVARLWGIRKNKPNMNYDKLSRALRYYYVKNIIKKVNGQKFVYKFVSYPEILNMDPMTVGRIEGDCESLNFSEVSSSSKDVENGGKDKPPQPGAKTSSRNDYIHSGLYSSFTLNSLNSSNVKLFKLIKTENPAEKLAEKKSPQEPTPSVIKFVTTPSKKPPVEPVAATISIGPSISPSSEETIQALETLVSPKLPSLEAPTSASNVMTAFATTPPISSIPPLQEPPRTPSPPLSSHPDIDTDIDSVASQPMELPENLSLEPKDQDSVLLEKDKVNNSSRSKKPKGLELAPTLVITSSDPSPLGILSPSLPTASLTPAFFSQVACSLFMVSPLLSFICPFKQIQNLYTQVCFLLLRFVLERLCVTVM
# Summary of the method: as §1
# ETV2 = target: T10, ETV2 (Homo sapiens, UniProt O00321 1-342); details: protein: recombinant; tags: N-terminal GST; dsDNA, one strand shown
# T10 sequence: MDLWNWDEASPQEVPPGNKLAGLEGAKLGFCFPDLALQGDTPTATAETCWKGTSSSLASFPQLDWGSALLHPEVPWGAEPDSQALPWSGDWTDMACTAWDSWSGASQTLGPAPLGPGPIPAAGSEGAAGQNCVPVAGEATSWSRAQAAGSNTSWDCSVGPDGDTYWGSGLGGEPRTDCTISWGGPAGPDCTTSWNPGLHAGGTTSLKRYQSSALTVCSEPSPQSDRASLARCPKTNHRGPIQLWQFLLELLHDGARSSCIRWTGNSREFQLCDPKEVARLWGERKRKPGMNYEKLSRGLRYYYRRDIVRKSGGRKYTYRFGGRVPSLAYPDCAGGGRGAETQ
# Summary of the method: as §1
# ELF3 = target: T11, ELF3 (Homo sapiens, UniProt P78545 1-371); details: protein: recombinant; tags: N-terminal GST; dsDNA, one strand shown
# T11 sequence: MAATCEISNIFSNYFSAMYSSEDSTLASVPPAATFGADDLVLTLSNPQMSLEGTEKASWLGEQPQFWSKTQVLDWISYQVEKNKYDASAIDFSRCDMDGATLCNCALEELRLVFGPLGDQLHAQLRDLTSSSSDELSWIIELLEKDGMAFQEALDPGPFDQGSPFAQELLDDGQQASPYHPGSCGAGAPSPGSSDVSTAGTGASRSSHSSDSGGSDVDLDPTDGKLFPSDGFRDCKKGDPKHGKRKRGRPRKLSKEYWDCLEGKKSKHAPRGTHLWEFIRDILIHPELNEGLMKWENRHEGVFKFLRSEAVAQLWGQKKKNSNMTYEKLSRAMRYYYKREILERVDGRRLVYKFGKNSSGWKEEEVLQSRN
# Summary of the method: as §1
# CRX = CRX (Homo sapiens, UniProt O43186 1-299); details: protein: recombinant; tags: N-terminal GST; dsDNA, one strand shown
# Chain of CRX (O43186 whole entry): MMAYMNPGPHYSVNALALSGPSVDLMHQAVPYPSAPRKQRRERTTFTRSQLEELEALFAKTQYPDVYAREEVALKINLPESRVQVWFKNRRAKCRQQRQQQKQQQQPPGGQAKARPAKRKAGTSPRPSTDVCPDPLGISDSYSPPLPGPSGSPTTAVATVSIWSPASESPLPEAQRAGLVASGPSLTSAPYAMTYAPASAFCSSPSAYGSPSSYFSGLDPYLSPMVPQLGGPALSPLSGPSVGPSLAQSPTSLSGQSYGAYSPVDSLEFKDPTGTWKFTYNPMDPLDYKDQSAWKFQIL
# Summary of the method: as §1
# ETV1 = ETV1 (Homo sapiens, UniProt P50549 1-477); details: protein: recombinant; tags: N-terminal GST; dsDNA, one strand shown
# Chain of ETV1 (P50549 whole entry): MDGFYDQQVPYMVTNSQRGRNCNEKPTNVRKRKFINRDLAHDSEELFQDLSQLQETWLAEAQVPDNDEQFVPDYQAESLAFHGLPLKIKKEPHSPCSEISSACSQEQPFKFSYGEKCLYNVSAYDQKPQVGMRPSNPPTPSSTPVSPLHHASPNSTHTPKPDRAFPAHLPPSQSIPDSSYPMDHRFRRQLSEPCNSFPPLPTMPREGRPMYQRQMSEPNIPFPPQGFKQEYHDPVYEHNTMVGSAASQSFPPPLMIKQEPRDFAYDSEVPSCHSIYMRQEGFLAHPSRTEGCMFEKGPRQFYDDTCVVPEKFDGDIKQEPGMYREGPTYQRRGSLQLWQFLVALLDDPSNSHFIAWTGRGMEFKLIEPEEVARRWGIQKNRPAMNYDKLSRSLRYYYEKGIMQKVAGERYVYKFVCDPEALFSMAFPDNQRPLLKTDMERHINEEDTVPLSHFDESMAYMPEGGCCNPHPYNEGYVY
# Summary of the method: as §1
sequence,measurement,setting,value
CTTCTT,binding signal,FLI1,"1.44 fold enrichment (6-mer frequency, TF over GST control)"
same,binding signal,ELK1,"1.58 fold enrichment (6-mer frequency, TF over GST control)"
same,binding signal,GABPA,"1.5 fold enrichment (6-mer frequency, TF over GST control)"
same,binding signal,ERG,"1.63 fold enrichment (6-mer frequency, TF over GST control)"
same,binding signal,ELF1,"1.65 fold enrichment (6-mer frequency, TF over GST control)"
same,binding signal,EHF,"1.53 fold enrichment (6-mer frequency, TF over GST control)"
same,binding signal,SPI1,"1.61 fold enrichment (6-mer frequency, TF over GST control)"
same,binding signal,SPIB,"1.44 fold enrichment (6-mer frequency, TF over GST control)"
same,binding signal,ELK3,"1.61 fold enrichment (6-mer frequency, TF over GST control)"
same,binding signal,FEV,"1.48 fold enrichment (6-mer frequency, TF over GST control)"
same,binding signal,ETV5,"1.59 fold enrichment (6-mer frequency, TF over GST control)"
same,binding signal,HSF1,"1.84 fold enrichment (6-mer frequency, TF over GST control)"
same,binding signal,SPIC,"1.61 fold enrichment (6-mer frequency, TF over GST control)"
same,binding signal,ELF4,"1.6 fold enrichment (6-mer frequency, TF over GST control)"
same,binding signal,ELK4,"1.58 fold enrichment (6-mer frequency, TF over GST control)"
same,binding signal,ETV2,"1.53 fold enrichment (6-mer frequency, TF over GST control)"
same,binding signal,ELF3,"1.45 fold enrichment (6-mer frequency, TF over GST control)"
same,binding signal,CRX,"1.89 fold enrichment (6-mer frequency, TF over GST control)"
same,binding signal,ETV1,"1.48 fold enrichment (6-mer frequency, TF over GST control)"
